# Laboratory results: PubChem BioAssay AID1345085 (National Center for Advancing Translational Sciences (NCATS), 2018)
# Results filed as inconclusive are left out. Activity calls are given as the source filed them. The call rests on the fitted dose curve; in most records, active means well fitted cell-killing curve with a large enough effect; inconclusive means small, poorly fitted or top-dose-only effect, or effect the other way; inactive means no such curve, though single readings can be large or run the other way.
# Test system: Tov-21-G
# Assay: Confirmatory qHTS for gynecologic anti-cancer compounds from libraries of approved drugs and bioactive compounds; further: nearly all actives have a fitted effect of over 55% in size
# Conditions: gynecologic cancer cell panel viability, ATPlite luminescence, 48 h; series mostly up to 57.7 µM
# Summary of the method: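 ATPlite luminescence read-out of cell viability; IC50 from 11-point 1:3 titrations, 57.5 uM to 0.977 nM, 48 h compound exposure at 37 C, 5% CO2. Cells seeded at 1,000/well 16 h before dosing.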
# Potency means the concentration at half of the fitted maximal effect.
row,Structure (SMILES),Potency
1,CCNC(=O)C[C@@H]1N=C(c2ccc(Cl)cc2)c2cc(OC)ccc2-n2c(C)nnc21,0.685 µM (active)
2,CCN1CCN(C(=O)Cc2ccc(Nc3ncc(F)c(Nc4ccc(C(=O)Nc5ccccc5Cl)cc4)n3)cc2)CC1,inactive
3,C/C=C(/C)C(=O)O[C@H]1C(C)=C2[C@H]([C@@H]1OC(=O)CCCCCCC)[C@@](C)(OC(C)=O)C[C@H](OC(=O)CCC)[C@@]1(O)[C@H]2OC(=O)[C@@]1(C)O,13.7 µM (active)
4,O=C(O)Cc1ccccc1,inactive
5,Cc1sc2c(c1C)C(c1ccc(Cl)cc1)=NC(CC(=O)OC(C)(C)C)c1nnc(C)n1-2 (stereo unspecified),1.22 µM (active)
6,CCOc1ccccc1-n1c(C(C)N2CCN(C(=O)COc3ccc(Cl)cc3)CC2)nc2ccccc2c1=O (stereo unspecified),1.72 µM (active)
